According to PubChem BioAssay (NCI):
The panel holds about 79,000 compounds, 15% with a hit somewhere; the sample as a whole holds those more often. Calls of active or inactive are those of the source. No stated cut-off is given here; in the data, active means growth inhibition above about 70%; inactive means the rest.

Columns and labels:
[1] = NCI Yeast Anticancer Drug Screen. Data for the rad50 strain (AID 155);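 further: 0% = growth of vehicle-only cultures of the same strain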; details: S. cerevisiae rad50 strain growth inhibition; at 50.0 µM; stronger effect = higher value
How it was run: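 Compounds were tested on a yeast strain with an engineered DNA damage repair alteration; the reported value is growth inhibition normalised to vehicle treatment.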

[2] = NCI Yeast Anticancer Drug Screen. Data for the mec2-1 strain (AID 157); details: S. cerevisiae mec2-1 strain, at 50.0 µM, stronger effect = higher value
How it was run: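 Vehicle-treated cultures served as reference for growth inhibition of compound-exposed mec2-1 yeast.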

[3] = NCI Yeast Anticancer Drug Screen. Data for the sgs1 mgt1 strain (AID 161);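 further: 0% = growth of cultures given vehicle only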; details: S. cerevisiae sgs1 mgt1 strain, at 50.0 µM, stronger effect = higher value
How it was run: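 Genetically altered yeast, compound exposure, growth inhibition relative to vehicle.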

[4] = NCI Yeast Anticancer Drug Screen. Data for the cln2 rad14 strain (AID 165);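 further: 0% = growth equal to vehicle treated cultures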; details: S. cerevisiae cln2 rad14 strain, at 50.0 µM, stronger effect = higher value
How it was run: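 Each compound was tested on cln2 rad14 yeast. Inhibition of growth was calculated against vehicle-exposed controls.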

[5] = NCI Yeast Anticancer Drug Screen. Data for the bub3 strain (AID 167); details: S. cerevisiae bub3 mutant strain, at 50.0 µM, stronger effect = higher value
How it was run: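 Growth of a checkpoint-deficient yeast mutant is measured after compound exposure. Values represent inhibition relative to vehicle.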

[6] = NCI Yeast Anticancer Drug Screen. Data for the mlh1 rad18 strain (AID 175); details: S. cerevisiae mlh1 rad18 strain growth inhibition; at 50.0 µM; stronger effect = higher value
How it was run: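 Vehicle-treated cultures served as the reference for growth inhibition in a yeast strain carrying DNA damage repair alterations exposed to each compound.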

Measured: growth inhibition

O=P(O)(O)SP(=O)(O)O.[Mn]
inactive: [1] -14.7% | [2] -14.2% | [3] -1.9% | [4] -30.2% | [5] -11.7% | [6] -16.1%

O=P1(c2ccccc2)CCCCN1 (stereo unspecified)
inactive: [1] 12.2% | [2] -16.1% | [3] -5.1% | [4] -20.9% | [5] 3.55% | [6] 1.8%

O=C1C(Br)=C(N2CC2)C(=O)C(Br)=C1N1CC1
active: [1] 96% | [2] 88% | [3] 90.5% | [4] 79.2% | [6] 97%
inactive: [5] 39%

CC[N+](C)(C)c1ccc(C)c(OC(=O)NC)c1
inactive: [1] -4.35% | [2] -11.2% | [3] -0.2% | [4] -24.8% | [5] 15.3% | [6] -0.45%

CCOC(=O)C1C2(C)NC(=O)C1(Cc1ccccc1)c1cc(C)c(C)cc1O2 (stereo unspecified)
inactive: [1] -0.75% | [2] 16.5% | [3] -11.8% | [4] -6.15% | [5] -3.3% | [6] 3.45%

CC(=O)c1c(O)c(C)c(O)c(Cc2c(O)c3c(c(C(=O)/C=C/c4ccccc4)c2O)OC(C)(C)C=C3)c1O
inactive: [1] 23.9% | [2] 29.8% | [3] 49.1% | [4] 17.7% | [5] 39.8% | [6] 14.5%

NC(=Nc1ccccc1)Nc1ccccc1 (tested in a mixture with another compound)
inactive: [1] -1.65% | [2] -12.1% | [3] 1.7% | [4] 13.2% | [5] 6.4% | [6] 6.35%

O=c1cc([N+](=O)[O-])n(O)cc1[N+](=O)[O-]
inactive: [1] 31.1% | [2] 12.6% | [3] 32.5% | [4] 21.2% | [5] -4.1% | [6] 44.5%

CC1OCN2CCCCC12 (stereo unspecified)
inactive: [1] -25.9% | [2] -12.7% | [3] -33.4% | [4] -7.85% | [5] -25.1% | [6] -27.1%

CC1C(C)(C)P(=O)(Oc2ccc3ccccc3c2)C1(C)C (stereo unspecified)
active: [1] 71.6% | [3] 84% | [4] 80.7% | [5] 94.4%
inactive: [2] 55.3% | [6] 56.6%

CCC[P+](CCC)(CCC)CCCCCCCCCC[P+](CCC)(CCC)CCC
inactive: [1] -2.65% | [2] -13% | [3] 2.05% | [4] -21.2% | [5] -1.15% | [6] -0.5%

C/C=C1\C[C@@H]2C(OC)Nc3cc(O)c(OC)cc3C(=O)N2C1 (stereo partly specified)
inactive: [4] 56.9% | [6] 31.7%
active: [1] 77.5% | [2] 70.7% | [3] 84% | [5] 81.3%

Clc1cccc(Cl)c1NC1=NCCS1
inactive: [1] -11.7% | [2] -20.8% | [3] 12.7% | [4] 6.1% | [5] -2.25% | [6] 6.45%

O=C(Cl)OC1CS(=O)(=O)CC1O (stereo unspecified)
inactive: [1] -6.6% | [2] 1% | [3] -2.5% | [4] -34.6% | [5] 4.45% | [6] 0.25%

NC(=O)C[CH2][Sn]([Cl])([Cl])[CH2]CC(N)=O
inactive: [1] -5.65% | [2] -5.5% | [3] 3.55% | [4] 5.3% | [5] 7.9% | [6] -7%

O=C1CCN(C2(c3ccccc3)CCCCC2)CC1
inactive: [1] 3.85% | [2] -4.1% | [3] 3.55% | [4] -5.1% | [5] -8.85% | [6] -1.35%

CC(C)(C)c1ccc2c(cc[n+]3ccccc23)c1
inactive: [1] -9.05% | [2] -6.85% | [3] 2.05% | [4] 4.05% | [5] 2.35% | [6] -11.9%

Nc1ccc(N)cc1
inactive: [1] 10.9% | [2] 25.8% | [3] -23.7% | [4] -7.4% | [5] -5.9% | [6] -1%

N#CCc1ccc(CC#N)cc1
inactive: [1] 14.1% | [2] -10.6% | [3] -2.8% | [4] 16.6% | [5] -5.1% | [6] 1.45%

C=C(C(=C)P(=S)(C(C)C)C(C)C)P(=S)(C(C)C)C(C)C
inactive: [1] -8.65% | [2] -10.6% | [3] 4.75% | [4] 24.1% | [5] -7% | [6] -3.45%

c1cc(C[N+]23CN4CN(CN(C4)C2)C3)cs1
inactive: [1] -5.75% | [2] 14.2% | [3] 3.95% | [4] -7.65% | [5] 1.55% | [6] -13.7%

Cc1ccc2c(c1)Cc1ccccc1-2
inactive: [1] 22.9% | [2] -17.2% | [3] 16.9% | [4] 23.7% | [5] 10.2% | [6] 34.9%

CCCCOP(=O)(O)OCCCC.[V]
inactive: [1] -0.55% | [2] -1.55% | [3] -1.55% | [4] -17.1% | [5] -10.9% | [6] 0.65%

CC1OC(=O)C(C(C)C)NC(=O)C(C(C)C)OC(=O)C(C(C)C)NC(=O)C(C)OC(=O)C(C(C)C)NC(=O)C(C(C)C)OC(=O)C(C(C)C)NC(=O)C(C)OC(=O)C(C(C)C)NC(=O)C(C(C)C)OC(=O)C(C(C)C)NC1=O (stereo unspecified)
inactive: [1] 31.9% | [2] 38.8% | [3] 45.9% | [4] 25.1% | [5] 16.8% | [6] 42.5%

CCN(CC)CC#N
inactive: [1] 3.8% | [2] -2.75% | [3] -6.4% | [4] -0.25% | [5] 3.45% | [6] -0.7%

CC1=C(C)C(=O)OC(C(C)(O)C2(O)CCC3(O)C4CC(Cl)C5(O)C(O)C=CC(=O)C5(C)C4CCC32C)C1 (stereo unspecified)
inactive: [1] 7.8% | [2] -37.3% | [3] -18.7% | [4] -3.2% | [5] -15.9% | [6] -52.2%

Cn1nnc(-c2nnn(C)n2)n1
inactive: [1] -19.1% | [2] -12.5% | [3] -8.65% | [4] -14.8% | [5] -15.9% | [6] -19.6%

S=C(N=Nc1ccccc1)NNc1ccccc1.[Ni]
inactive: [1] 12.3% | [2] -15.3% | [3] 2% | [4] 6.25% | [5] 26.8% | [6] 0.5%

C[C@]12CC[C@H]3[C@@H](CCC4=C[C@@H](OC5OCC(OC6OC(CO)C(O)C(O)C6O)C(O)C5O)CC[C@@]43C=O)[C@@]1(O)CCC2C1=CC(=O)OC1 (stereo partly specified)
inactive: [1] -31.8% | [2] -20.4% | [3] -29.6% | [4] -4.1% | [5] -16.7% | [6] 2.2%

O=c1c2ccccc2nc(-c2ccccc2Cl)n1-c1nnc(C(F)(F)F)s1
inactive: [1] -13.8% | [2] -13.1% | [3] 18.3% | [4] 6.15% | [5] -13.2% | [6] -6.5%

CCOP(=S)(OCC)Oc1cnn(C)c(=S)c1Cl
inactive: [1] 12.8% | [2] -18.6% | [3] -0.85% | [4] 10.3% | [5] -4.85% | [6] 8.05%

CCC1(/C=C/C(C)C)C(=O)NC(=S)NC1=O
inactive: [1] -0.75% | [2] 4.55% | [3] -0.8% | [4] 0.85% | [5] 0.05% | [6] 2.8%

C[N+](C)(C)CC1(COC(=O)C(O)(c2ccccc2)c2ccccc2)CCCCC1
inactive: [1] -3.5% | [2] 6.45% | [3] -16.8% | [4] -7.2% | [5] -2.95% | [6] 5.05%

CCC(C)OP(=S)(S)OC(C)CC.[Zn+2] (stereo unspecified)
inactive: [1] 1.8% | [2] 22.3% | [3] -6% | [4] -5.55% | [5] 25.2% | [6] -5.95%

CC([OH2+])CNCCN.CC([OH2+])CNCCN.O=[N+]([O-])[O-].[Cu+2] (stereo unspecified)
inactive: [1] -10.1% | [2] -8.95% | [3] 5.25% | [4] -39.6% | [5] -0.7% | [6] 0.2%

O=C(Nc1ccc(Cl)cc1C(=O)c1ccccc1)c1ccc([N+](=O)[O-])cc1
inactive: [1] -1.4% | [2] -3.1% | [3] -0.5% | [4] -40.1% | [5] 4.2% | [6] 12.8%

O=C1OC(C(O)CO)C(O)=C1OC[N+]1(CCCl)CCN(CCCl)CC1 (stereo unspecified)
inactive: [1] 11.8% | [2] 12.7% | [3] 4.9% | [4] 4.7% | [5] 10.3% | [6] 9.4%

Cc1cc(S(=O)(=O)F)ccc1NC(=O)NCc1ccc(N2C(N)=NC(N)=NC2(C)C)cc1
inactive: [1] -6.25% | [2] -18% | [3] -3.95% | [4] -37.7% | [5] -9.4% | [6] -8.3%

Cc1cc(CCl)cc(=O)[nH]1
inactive: [1] -9.75% | [2] -0.7% | [3] -7.55% | [4] -8.9% | [5] -20.6% | [6] 12.2%

CC(C)CN(CC(C)C)[N+](=O)[O-]
inactive: [1] -6.25% | [2] 1.45% | [3] -17.8% | [4] 4.05% | [5] 6.05% | [6] -12.7%

[N-]=[N+]=CC(=O)c1ccc(Cl)cc1
inactive: [1] 34.5% | [2] 28.4% | [3] 14% | [4] -16.5% | [5] 50.1% | [6] 52.2%
